Screens as filed in PubChem.
Most compounds without a hit are left out; they make up all but 2.2% or so of the library.
APP 5UTR inh = APP translation inhibition; SH-SY5Y APP 5'UTR-luciferase reporter, luminescence; hit rate 0.82% among 190,000; AID 1285; inhibition, % at 2 µM;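 active = inhibition above a set limit, derived from the sample mean plus 3 SD, cut at about 45% in these data; inconclusive = one replicate passes the limit while the other fails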
aSyn UTR inh = MLPCN primary screen, SNCA 5' untranslated region. alpha-synuclein 5'UTR reporter, inhibitor activity. inhibition, % (tested at 7.5 µM). hit rate 0.82% among 300,000; in the data active = inhibition above about 60%; inconclusive = no clear call, values can overlap the other calls;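 note: H4 neuroglioblastoma cells stably carrying SNCA 5'UTR luciferase fusion; 0% = DMSO wells and 100% = positive control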
IEC-6 tox = kills IEC-6 intestinal cells in KLF5 counter-screen; hit rate 0.78% among 290,000; AID 1825; inhibition, % at 5 µM; IEC-6 cytotoxicity, luminescence viability;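 note: 0% = plate median of test compound wells and 100% = cytotoxic reference compound wells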
Ba/F3 V617F tox = loss of viability in JAK2V617F-driven Ba/F3 cells; Ba/F3 EpoR-JAK2V617F viability, ATP luminescence; inhibition, % at 5.6 µM; hit rate 1.1% among 220,000; AID 1446;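 active = inhibition above the campaign mean plus 3 SD over all tested compounds, cut at about 24% in these data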;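 note: cytokine-independent growth of Ba/F3 cells driven by EpoR plus mutant JAK2; 0% = DMSO-treated cells and 100% = JAK inhibitor I control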
KLF5 inh = kruppel-like factor 5 inhibition; DLD-1 KLF5 promoter-luciferase reporter, luminescence; inhibition, % at 5 µM; hit rate 0.23% among 290,000;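 active = inhibition above a per-plate limit of that plate's mean compound inhibition plus 3 SD, cut at about 60% in these data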;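 note: 0% = DMSO wells and 100% = LY294002 at 200 µM; higher means less KLF5 promoter-driven luciferase light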
BaF3 tox = reduces parental Ba/F3 cell viability, JAK2V617F counter-screen. AID 1486. inhibition, % at 5.6 µM. hit rate 1.1% among 220,000. CellTiter-Glo ATP luminescence;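 active = inhibition above a per-campaign cutoff, the mean inhibition of all tested compounds plus 3 SD, cut at about 27% in these data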;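 note: 0% = DMSO wells and 100% = JAK Inhibitor I control wells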
IEC-6 cytotox cf = IEC-6 cytotoxicity, confirmation assay. shares compounds with IEC-6 tox. IEC-6 rat intestinal epithelial viability, luminescence. inhibition, % at 5 µM. hit rate 63% among 1,900;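 note: 0% = vehicle and 100% = reference cytotoxic drug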
* hit, by the source's call. Cut-off read from the data, not from the text of the source, unless noted: active = inhibition above about 22%; inactive = the rest.

How did CC[n+]1c(/C=C/C=C/c2ccc(N(C)C)cc2)sc2ccccc21 do in these assays?
aSyn UTR inh: inconclusive; IEC-6 tox: 37.2*; Ba/F3 V617F tox: 99.3*; KLF5 inh: 23.4; BaF3 tox: 91.9*; IEC-6 cytotox cf: 58.1*

How did C/C1=C\[C@@H](C)C/C=C/[C@H]2[C@@H]3O[C@]3(C)[C@@H](C)[C@H]3[C@H](Cc4c[nH]c5ccccc45)NC(=O)[C@]32C(=O)/C=C/C(=O)[C@@H]1O do in these assays?
APP 5UTR inh: 83.8*; aSyn UTR inh: 81.1*; IEC-6 tox: 90.6*; Ba/F3 V617F tox: 65.2*; KLF5 inh: -7.2; BaF3 tox: 63.0*; IEC-6 cytotox cf: 66.3*

What do the screens show for `CC1=CC2/C=C(\C)CCC(O)C(O)/C=C/C(=O)C23C(=O)NC(CC(C)C)C3C1C` (centres undefined)?
APP 5UTR inh: 45.1*; aSyn UTR inh: 55.8; IEC-6 tox: 38.7*; Ba/F3 V617F tox: 88.8*; KLF5 inh: -11.0; BaF3 tox: 49.2*; IEC-6 cytotox cf: 29.3*

What do the screens show for `CN(CC#CCN1CCCC1)C(=O)c1cccc(Cl)c1`?
aSyn UTR inh: 2.9

How did C[C@]12C=CC(=O)C=C1CC[C@@H]1C2CC[C@]2(C)OC(=O)CCC12 (some centres undefined) do in these assays?
aSyn UTR inh: -5.9; IEC-6 tox: 6.0; KLF5 inh: -6.4

Results for COC(=O)C(Cc1ccc(N(CCCl)CCCl)cc1)N=Cc1ccccc1O (centres undefined) ?
aSyn UTR inh: 27.4; IEC-6 tox: 90.4*; KLF5 inh: -12.3; IEC-6 cytotox cf: 77.8*

Results for Cn1c(CN2CCN(C(=O)COc3ccccc3)CC2)nc2cc([N+](=O)[O-])ccc21 ?
APP 5UTR inh: 2.6; aSyn UTR inh: 1.3; IEC-6 tox: -2.7; Ba/F3 V617F tox: 3.2; KLF5 inh: 13.0; BaF3 tox: 5.2

How did CC(C)(C#CCCCCC#CC(C)(C)[N+](C)(C)C)[N+](C)(C)C do in these assays?
aSyn UTR inh: -1.3; IEC-6 tox: 10.7; Ba/F3 V617F tox: -3.1; KLF5 inh: 0.8; BaF3 tox: 0.5

What do the screens show for `Nc1cc(Cl)c2nonc2c1[N+](=O)[O-]`?
APP 5UTR inh: 96.2*; IEC-6 tox: 69.3*; Ba/F3 V617F tox: 47.0*; KLF5 inh: 14.5; BaF3 tox: 1.7; IEC-6 cytotox cf: 29.9*

Results for COC(=O)N(c1ccccc1)P(=O)(Oc1ccccc1)Oc1ccccc1 ?
aSyn UTR inh: 11.8; IEC-6 tox: -6.1; KLF5 inh: -9.6

Results for CC(C)CCP(=O)(O)c1ccccc1 ?
aSyn UTR inh: 11.4; IEC-6 tox: 10.2; Ba/F3 V617F tox: 2.0; KLF5 inh: -7.0; BaF3 tox: 1.7

What do the screens show for `COc1cccc(OC)c1C1=NCC(=O)Nc2c1oc1ccc(Br)cc21`?
APP 5UTR inh: 92.7*; aSyn UTR inh: inconclusive; IEC-6 tox: 34.1*; Ba/F3 V617F tox: 75.5*; KLF5 inh: 35.5; BaF3 tox: 39.4*; IEC-6 cytotox cf: 56.7*

How did O=C(Cn1cnc2sc3c(c2c1=O)CCCC3)NCCC(=O)N1CCC2(CC1)OCCO2 do in these assays?
APP 5UTR inh: 2.2; aSyn UTR inh: -1.9; IEC-6 tox: 0.2; Ba/F3 V617F tox: 2.0; KLF5 inh: -25.9; BaF3 tox: 3.4

Results for C/C=C(\C)C(=O)N[C@@H](c1ccccc1)[C@@H](O)C(=O)O[C@H]1C[C@@]2(O)[C@@H](OC(=O)c3ccccc3)C3[C@](C)(C(=O)[C@H](O)C(=C1C)C2(C)C)[C@@H](O)C[C@H]1OC[C@@]31OC(C)=O (some centres undefined) ?
aSyn UTR inh: 98.2*; IEC-6 tox: 88.6*; KLF5 inh: 50.1; IEC-6 cytotox cf: 69.8*

What do the screens show for `CC[C@@]1(O)C(=O)OCc2c1cc1n(c2=O)Cc2cc3c(NC(=O)CN)cccc3nc2-1`?
aSyn UTR inh: 70.7*; IEC-6 tox: 40.6*; Ba/F3 V617F tox: 93.8*; KLF5 inh: 19.6; BaF3 tox: 78.5*; IEC-6 cytotox cf: 25.6*
